NPSR antagonist: qHTS Assay for Antagonists of the Neuropeptide S Receptor: cAMP Signal Transduction; Q6W5P4; CHO-NPSR cells, cAMP TR-FRET, antagonist mode; Potency, µM (titrated, usually from 38.3 µM), most hits filed as inhibitors; hit rate 1% among 220,000; further: nearly all actives have a fitted effect of over 50% in size
RORgamma inh: qHTS for inhibitors of ROR gamma transcriptional activity; Drosophila S2 Gal4-RORgamma UAS-luciferase reporter, 20 h; Potency, µM (top dose mostly 53.6 µM), actives largely listed as inhibitors; hit rate 5.4% among 310,000; AID 2551, 2010; further: nearly all actives have a fitted effect of over 60% in size
Target sequence (P51450 whole entry, looked up, the tested form may be a part): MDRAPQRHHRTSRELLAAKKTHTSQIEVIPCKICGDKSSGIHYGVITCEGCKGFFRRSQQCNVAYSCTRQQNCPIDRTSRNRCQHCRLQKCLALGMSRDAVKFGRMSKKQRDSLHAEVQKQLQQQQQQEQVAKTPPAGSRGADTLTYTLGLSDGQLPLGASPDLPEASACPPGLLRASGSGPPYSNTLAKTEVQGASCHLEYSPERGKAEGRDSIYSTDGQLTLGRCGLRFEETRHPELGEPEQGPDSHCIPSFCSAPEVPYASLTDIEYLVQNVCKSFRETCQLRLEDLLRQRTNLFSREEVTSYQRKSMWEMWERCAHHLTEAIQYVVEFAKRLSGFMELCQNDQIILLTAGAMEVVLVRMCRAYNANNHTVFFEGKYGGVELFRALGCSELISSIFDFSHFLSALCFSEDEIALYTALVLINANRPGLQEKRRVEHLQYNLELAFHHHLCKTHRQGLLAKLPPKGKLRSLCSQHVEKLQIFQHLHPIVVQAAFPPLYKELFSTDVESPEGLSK
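Schneider cells (Drosophila), stable Gal4 DBD–ROR gamma + UAS-luc; 1 hr cmpd preincubation; Cu2+ induction 700 uM final; 20 hr ambient; luminescence.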
Gal4-VP16 FLuc: VP16 counterscreen qHTS for inhibitors of ROR gamma transcriptional activity; Potency, µM (doses to about 53.6 µM), actives largely listed as inhibitors; hit rate 3.5% among 310,000; AID 2546, 2010; Drosophila S2 Gal4-VP16 UAS-luciferase, luminescence, 20 h;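 further: Gal4-VP16 expression switched on by copper sulfate through the metallothionein promoter; nearly all actives have a fitted effect of over 50% in size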
B2AR arrestin: qHTS assay of beta-arrestin-biased ligands of beta2-adrenergic receptor; beta-arrestin recruitment to beta2AR, cell-based reporter; hit rate 0.02% among 330,000; Potency, µM (series often up to 46.1 µM), usual class: activators; AID 492947, 2010; further: nearly all actives have a fitted effect of over 65% in size
Each line names hits and unclear results; the compound was inactive in the other large screens. Only some compounds are listed: those with a hit (about 5.7% of all), similar ones and a draw of the others. The call rests on the fitted dose curve; in most records, active means well fitted curve in the direction sought with a large enough effect; inconclusive means small, poorly fitted or top-dose-only effect, or another doubt; inactive means no such curve, though single readings can be large; an effect the other way counts as inactive or inconclusive.

CCCCCC(=O)Nc1nnc(CCc2ccccc2)s1	RORgamma inh 13µM, Gal4-VP16 FLuc inconclusive (no result: NPSR antagonist)
Cc1ccccc1-n1c(-c2ccncc2)n[nH]c1=S	RORgamma inh 13µM
NCC1O[C@@H](OC2C(N)CC(N)C(O)C2O[C@@H]2OC(CO)C(O)C2O)C(N)C(O)C1O (stereo partly drawn)	none (no result: NPSR antagonist, B2AR arrestin)
Cc1noc(C)c1-c1cncnc1-n1ccnc1	none (no result: NPSR antagonist, B2AR arrestin)
COc1cccc(/C=C2\CCc3ccccc3C2=O)c1	RORgamma inh 11.2µM, Gal4-VP16 FLuc 11.2µM
O=C(Nc1cccc(Oc2ccc(C(=O)O)c(C(=O)O)c2)c1)c1ccc(-c2ccccc2)cc1	RORgamma inh inconclusive, Gal4-VP16 FLuc inconclusive
COc1ccc(-c2cn[nH]c2-c2ccc(OCc3ccccc3)cc2O)cc1OC	none
COc1ccc2c(/C=N/Nc3ccc(C(=O)O)cc3)c[nH]c2c1	RORgamma inh inconclusive, Gal4-VP16 FLuc 5.01µM (no result: NPSR antagonist)
O=C(O)c1cc(-c2ccc3ccccc3c2)nc2ccc(F)cc12	RORgamma inh 22µM (no result: NPSR antagonist)
Cc1ccc(C(N)=S)c(C)c1	RORgamma inh 20µM, Gal4-VP16 FLuc inconclusive
CCN(CC)CCn1c(NC(=O)c2ccc(C)cc2)nc2ccccc21	RORgamma inh inconclusive, Gal4-VP16 FLuc inconclusive (no result: NPSR antagonist)
O=C(NC(=S)Nc1ccc2oc(=O)ccc2c1)c1cccc(Cl)c1	RORgamma inh 2.8µM (no result: NPSR antagonist)
O=S(=O)(Nc1cccc2cccnc12)c1ccc(S(=O)(=O)N2CCCC2)cc1	NPSR antagonist inconclusive, RORgamma inh 2.5µM, Gal4-VP16 FLuc 5µM
CS(=O)(=O)c1ccc(C(=O)OCC(=O)NC23CC4CC(CC(C4)C2)C3)cc1[N+](=O)[O-]	RORgamma inh 11µM, Gal4-VP16 FLuc inconclusive
CCCC(C)NC(=O)c1cccc(Oc2ccccc2)c1 (stereo not drawn)	RORgamma inh 35µM
C/C(CC(=O)N1CCN(C=O)CC1)=N\NC(=O)c1ccc(Cl)cc1	RORgamma inh inconclusive, Gal4-VP16 FLuc 11µM
COc1ccc(-c2csc(N3N=C(C)C(C)C3=O)n2)cc1 (stereo not drawn)	RORgamma inh 8.91µM, Gal4-VP16 FLuc inconclusive
O=C(COC(=O)c1cc(Cl)ccc1O)Nc1cc(C(F)(F)F)ccc1N1CCOCC1	none (no result: NPSR antagonist, RORgamma inh, Gal4-VP16 FLuc)
CCN(C(=S)NC(=O)C1CC1)c1ccccc1	RORgamma inh inconclusive, Gal4-VP16 FLuc inconclusive (no result: NPSR antagonist)
CCCCN(CCCC)CC(O)c1cc(Cl)cc2c1-c1ccc(Cl)cc1/C2=C/c1ccc(Cl)cc1 (stereo not drawn)	Gal4-VP16 FLuc inconclusive (no result: NPSR antagonist, B2AR arrestin)
CC#CC(=O)Nc1cc2c(Nc3ccc(F)c(Cl)c3)ncnc2cn1	none (no result: NPSR antagonist, B2AR arrestin)
CCn1c(=N)n(CC(=O)C(C)(C)C)c2ccccc21	RORgamma inh inconclusive, Gal4-VP16 FLuc 3.16µM
Cc1ccccc1C(=O)N/N=C/c1cccc2ccccc12	none (no result: NPSR antagonist)
CC(C)NC(=S)NCc1cccs1	RORgamma inh inconclusive
C=CCCCCCCCCC(=O)Nc1ncccn1	none
Cc1cc(C)c2nc(NNC(=O)c3ccc(S(=O)(=O)N4CCc5ccccc5C4)cc3)sc2c1	RORgamma inh 1.6µM, Gal4-VP16 FLuc 3.2µM
O=C(/C=C/c1ccccc1O)c1ccco1	RORgamma inh 7.9µM, Gal4-VP16 FLuc 11µM (no result: NPSR antagonist)
Cn1cc(-c2nnnn2-c2cccc(C(F)(F)F)c2)c(C(F)(F)F)n1	RORgamma inh 10µM
CSCC[C@@H]1NC(=O)C/C=C\[C@@H](C)COC(=O)[C@H](C)COC1=O	none (no result: NPSR antagonist, B2AR arrestin)
COc1ccccc1Cn1c(=S)[nH]c2ccccc2c1=O	RORgamma inh 10µM, Gal4-VP16 FLuc 14µM (no result: NPSR antagonist)
Cc1cc(C(=O)CN2CCC(C)CC2)c(C)n1-c1ccccc1F	RORgamma inh 5.62µM, Gal4-VP16 FLuc 4.47µM
O=C(CNC(=O)c1ccc(Br)o1)Nc1ccc(F)c(S(=O)(=O)N2CCOCC2)c1	none (no result: NPSR antagonist, RORgamma inh, Gal4-VP16 FLuc)
COC(=O)C1(C(=O)OC)C/C=C\C/C=C\c2ccccc2[C@@H]1C[N+](=O)[O-]	none (no result: NPSR antagonist, B2AR arrestin)
Cc1cccc(CN2CCCC(C(=O)c3ccc4c5c(cccc35)CC4)C2)n1 (stereo not drawn)	RORgamma inh 3.98µM, Gal4-VP16 FLuc 12.6µM
CC(C)Oc1ccc(S(=O)(=O)N2CCOCC2)cc1NC(=O)c1ccc(N2CCCC2=O)cc1	none (no result: NPSR antagonist)
O=C(NCO)c1cccnc1	none (no result: NPSR antagonist, B2AR arrestin)
O=c1[nH]c(CSc2nnc(COc3ccccc3)n2-c2ccccc2)nc2ccccc12	RORgamma inh 12.6µM, Gal4-VP16 FLuc inconclusive
CCOc1cc(C=O)ccc1OCCn1c([N+](=O)[O-])cnc1C	none (no result: NPSR antagonist)
Cc1c(C(=O)OCC(=O)NCC2CCCO2)cccc1[N+](=O)[O-] (stereo not drawn)	none
CCC(CCC(C)C1CCC2C3CC=C4CC(OC(C)=O)CC[C@@]4(C)C3CC[C@@]12C)C(C)C (stereo partly drawn)	none (no result: NPSR antagonist, B2AR arrestin)
COc1cccc(-c2ccc3ncnc(Nc4ccccc4)c3c2)c1	none (no result: NPSR antagonist, B2AR arrestin)
COc1ccccc1CN1CCCC2(CCN(C(C)=O)CC2)C1	none (no result: NPSR antagonist, B2AR arrestin)
Cc1[nH]n(C(N)=S)c(=O)c1N=Nc1ccc(Br)cc1	RORgamma inh 0.355µM, Gal4-VP16 FLuc 2µM (no result: NPSR antagonist)
COc1ccc(C)cc1NC(=O)CO/N=C(\N)CC(=O)NC1CCCCC1	none (no result: NPSR antagonist, RORgamma inh, Gal4-VP16 FLuc)
C[S+](C)CC[C@H](N)C(=O)O	none (no result: NPSR antagonist, B2AR arrestin)
COC(=O)C/C=C/C(C)C(OC)c1ccccc1Br (stereo not drawn)	none (no result: NPSR antagonist, B2AR arrestin)
O=C(NC(=S)Nc1ccc2oc(=O)ccc2c1)c1cccc(F)c1	RORgamma inh 6.3µM (no result: NPSR antagonist)
COc1ccccc1NC(=O)CCCn1c(=S)[nH]c2ccccc2c1=O	RORgamma inh 10µM, Gal4-VP16 FLuc inconclusive
Cc1cccc(-n2ncc3c(N(C)C4CCCCC4)ncnc32)c1	RORgamma inh inconclusive, Gal4-VP16 FLuc 0.891µM
CN(C)c1ncc2nc(-c3cn(C)c4ccccc34)c(=O)n(C[C@H]3CCCO3)c2n1	none (no result: NPSR antagonist, B2AR arrestin)
Cc1ccc(C)c(NC(=S)Nc2cccc3cnccc23)c1	RORgamma inh inconclusive
Cc1nc2cc(C)c(C)cc2s1	none
Cc1ccc(N2C(=O)N(CC(=O)C(C)(C)C)c3ccccc3S2(=O)=O)cc1	none
CC(C)c1ccc(C2CC(c3ccc(Br)cc3)=NN2C(N)=S)cc1 (stereo not drawn)	RORgamma inh 1.8µM, Gal4-VP16 FLuc 5.6µM
Cc1ncc(CO)c(/C=N/NC(=O)c2cc3c(s2)CCCC3)c1O	RORgamma inh 10µM
Cc1ccc(S(=O)(=O)c2ccc(C)cc2)cc1	none
CCN1CCN(Cc2c(O)ccc3c2O/C(=C\c2ccccc2)C3=O)CC1	NPSR antagonist inconclusive
Cc1ccc(S(=O)(=O)n2nc(-c3ccco3)nc2N)cc1	none
C=CCc1cccc(/C=N/NC(=O)CNc2ccccc2OC)c1O	RORgamma inh 1.26µM
CCS(=O)(=O)Nc1ccc(-c2cc(-c3ccccc3)c3cc(C)ccc3n2)cc1	RORgamma inh inconclusive
COC[C@H]1O[C@@H](c2c(OC)cc(OC)cc2OC)[C@H](OC)[C@@H](OC)[C@@H]1OC	none (no result: NPSR antagonist, B2AR arrestin)
OCCCn1c(-c2ccccc2)n[nH]c1=S	none
CC1(C)CC(=O)C(C(C2=C(O)CC(C)(C)CC2=O)c2ccc(Br)s2)C(=O)C1 (stereo not drawn)	RORgamma inh inconclusive, Gal4-VP16 FLuc 10µM
O=S(=O)(NCCC1=CCCCC1)c1ccc(OC(F)(F)F)cc1	none (no result: NPSR antagonist, RORgamma inh, Gal4-VP16 FLuc)
c1ccc(C(NCc2cccnc2)(c2ccccc2)c2ccccc2)cc1	none (no result: NPSR antagonist, B2AR arrestin)
O=C(Cc1ccc(F)cc1)Nc1nnc(-c2ccc(F)cc2)o1	RORgamma inh inconclusive, Gal4-VP16 FLuc 1.4µM (no result: NPSR antagonist)
Nc1ccc(-c2nc3cc(N)ccc3o2)cc1	RORgamma inh inconclusive, Gal4-VP16 FLuc inconclusive (no result: NPSR antagonist)

Source: PubChem (National Center for Advancing Translational Sciences (NCATS))
